From PubChem
HT1080 IDH1KD tx = qHTS for induction of synthetic lethality in tumor cells producing 2HG: qHTS for the HT-1080-IDH1KD cell line; actives 2% (n = 360,000); Potency, µM (series often up to 46.1 µM), for inactives: at the top dose activity, negative = toxicity, usual class: cytotoxic; HT-1080 IDH1 knockdown viability, ATP luminescence, 48 h; AID 686971, 2013;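 note: 0% = DMSO wells and -100% = cell-free medium wells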
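Knockdown cells (IDH1KD HT-1080) received compounds 2 h after plating at 750 cells/well and were kept 48 h at 37 °C in 5% FBS RPMI. A CellTiter-Glo luminescence read gave % activity for curve fitting.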
HepG2 tox = qHTS for Inhibitors of TGF-b: Cytotox Counterscreen. HepG2 CAGA-GFP viability, ATP luminescence, 18 h. Potency, µM (series often up to 46.1 µM), without a hit: top-dose activity change, negative = cytotoxicity, usual class: cytotoxic. actives 0.76% (n = 410,000). AID 588856, 2011
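CellTiter-Glo luminescence gave cytotoxicity after 18 hours at 37 degrees C. The cells were HepG2 CAGA-GFP in 1% FBS DMEM, stimulated with 500 pg/mL TGF-beta after compound addition. %Activity was normalised to no-cell wells (complete cell-killing) and DMSO (no toxicity), and curves were fitted and classified.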
TDP1 cell noCPT = qHTS for Inhibitors of human tyrosyl-DNA phosphodiesterase 1 (TDP1): qHTS in cells in absence of CPT; Potency, µM (highest dose often 46.2 µM), inactives show at the top dose activity change, negative = growth inhibition, most hits filed as inhibitors; AID 686978, 2013; DT40 Tdp1-/- hTDP1 cells, no CPT, ATP luminescence, 48 h; actives 15% (n = 420,000); note: % is set by controls: 0 for no effect and ±100 for the full control effect; nearly all actives have a fitted effect of over 55% in size
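Growth kinetics read by CellTiter-Glo luminescence after ≥48 hr at 37 °C. Cells: DT40 Tdp1-/- stably carrying human TDP1, 400 per well, compound exposure in the absence of CPT (DMSO vehicle).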
DT40 TDP1 CPT = qHTS for Inhibitors of human tyrosyl-DNA phosphodiesterase 1 (TDP1): qHTS in cells in presence of CPT. AID 686979, 2013. Potency, µM (doses to about 46.2 µM), without a hit: at the top dose activity change, negative = growth inhibition, usual class: inhibitors. chicken DT40 Tdp1-/-;hTDP1 cells + 20 nM CPT, ATP luminescence, 48 h. actives 12% (n = 420,000); note: % is set by controls: 0 for no effect and ±100 for the full control effect; nearly all actives have a fitted effect of over 55% in size
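Chicken DT40 Tdp1-/- cells complemented with human TDP1, 400 cells/well, exposed to compounds plus 20 nM camptothecin for at least 48 h at 37 C; viability read as ATP content by CellTiter-Glo luminescence.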
HT1080NT lethal = qHTS for induction of synthetic lethality in tumor cells producing 2HG: qHTS for the HT-1080-NT fibrosarcoma cell line; actives 1.6% (n = 360,000); Potency, µM (highest dose often 46.1 µM), inactives show at the top dose activity, negative = less viability, hits mostly cytotoxic; HT-1080-NT fibrosarcoma viability, CellTiter-Glo ATP luminescence, 48 h;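 note: NT is the 2HG producing partner of a matched IDH1 knockdown line; 0% = DMSO-treated cells and -100% = media-only wells without cells; nearly all actives have a fitted effect of over 55% in size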
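Read-out is CellTiter-Glo luminescence after 10 minutes at room temperature, following 48 hours' compound treatment of HT-1080-NT cells (750 cells/well, RPMI, 5% FBS, 37 degrees C).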
TGFb SMAD3 inh = qHTS for Inhibitors of TGF-b; HepG2 CAGA-GFP TGF-b/SMAD3 reporter, GFP fluorescence, 18 h; TGF-beta stimulated, 500 pg/mL final; Potency, µM (doses to about 46.1 µM), for the others: at the top dose activity, negative = inhibition, usual class: inhibitors; actives 1.2% (n = 410,000); AID 588855, 2011; note: % is set by controls: 0 for no effect and ±100 for the full control effect; nearly all actives have a fitted effect of over 65% in size
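HEPG2 CAGA-GFP, 1000 cells/well; 2 h settle, 37 C; cpd via pin tool; TGF-b 500 pg/mL final; 18 h, 37 C; GFP imaging ex488/em500-530; %Activity normalised to -TGF-b and +DMSO controls; CRC fit, curve class.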
* hit, by the source's call; ? = inconclusive; . = not tested or not shown; [ ] = remark or other dose. Shown are actives, neighbours in structure and some others; about 17% of the full set was active somewhere. Calls come from the whole dose curve; as a rule, active = well fitted curve in the direction sought with a large enough effect; inconclusive = small, poorly fitted or top-dose-only effect, or another doubt; inactive = no such curve, though single readings can be large; an effect the other way counts as inactive or inconclusive. Potency is the fitted concentration of half-maximal effect.

SMILES	HT1080 IDH1KD tx	HepG2 tox	TDP1 cell noCPT	DT40 TDP1 CPT	HT1080NT lethal	TGFb SMAD3 inh
CCC1Sc2ccc(S(=O)(=O)CCC(=O)Nc3cc(C)ccn3)cc2NC1=O (configuration not stated)	1%	5%	?	-1%	2%	-21%
CCCc1cc(=O)[nH]c(SCC(=O)Nc2ncc(S(=O)(=O)c3ccc([N+](=O)[O-])cc3)s2)n1	1%	-8%	?	?	14%	?
CN1CCn2cnc(C(=O)Nc3ccc(CNC(=O)OC(C)(C)C)cc3)c2C1=O	-2%	0%	?	?	-4%	4%
COc1ccccc1-c1noc2c1C(=O)N(Cc1cn(-c3ccccc3OC)nn1)CC2	-10%	.	18µM*	?	7%	.
O=C1NC(=Nc2ccccc2)S/C1=C\C=C\c1ccco1	?	4%	9.2µM*	8.2µM*	?	0%
Cn1c(=O)c2sccc2n2c(CCC(=O)NCc3ccc(F)cc3)nnc12	.	-5%	0%	4%	.	13%
N#CC(C#N)=C1C=CC=CN1/C(=C\c1ccco1)C(=O)c1ccccc1	?	4µM*	1.5µM*	1.3µM*	?	2.2µM*
CCS(=O)(=O)Nc1ccc(C2=NN(C(=O)c3ccco3)C(c3cccs3)C2)cc1 (configuration not stated)	-14%	0%	?	?	-17%	?
O=C(Nc1cccc(C(F)(F)F)c1)c1cc2ncc(Br)cn2n1	2%	3%	-2%	-28%	16%	?
CCCC(=O)N1c2ccccc2C(N(C(C)=O)c2ccccc2)CC1C (configuration not stated)	0%	-19%	?	23µM*	-3%	1%
COc1c(Br)cc(Br)cc1/C=N/NC(=O)c1cccnc1	?	-22%	?	18µM*	-18%	?
Cn1c(C(=O)N2CCCC(C(=O)N3CCN(C(=O)c4ccco4)CC3)C2)cc2sccc21 (configuration not stated)	-10%	-12%	?	15µM*	-3%	0%
CCN(CC(=O)Nc1c(F)cccc1F)C(=O)c1ccc(OCc2c(C)noc2C)cc1	5%	-2%	12%	-6%	4%	12%
O=C(CN1CCN(S(=O)(=O)c2ccccc2)CC1)Nc1ccc([N+](=O)[O-])cc1	?	-28%	12µM*	18µM*	?	?
COCCn1nnnc1C(c1ccccc1)N1CCN(Cc2ccc3c(c2)OCO3)CC1 (configuration not stated)	4%	13%	?	-11%	1%	6%
ClCc1nnc(-c2ccccc2)o1	-6%	-94%	26µM*	?	-29%	?
CC(C)(C)S(=O)(=O)N1C[C@H]2C(=CC[C@@H]3C(=O)N(c4ccccc4)C(=O)[C@@H]32)[C@H]1CCO	8%	-4%	?	-27%	7%	-8%
O=C(CSc1ncnc2nc[nH]c12)N1CCN(c2ccc(Cl)cc2)CC1	-26%	-17%	13µM*	23µM*	?	2%
Nc1ccccc1Nc1cc(-c2ccccc2)[nH]n1	?	23%	13µM*	-57%	?	?
CN(C)c1ccc(/C=C/c2ccnc3c(N)cccc23)cc1	.	-54%	1.4µM*	2µM*	.	1%
COc1ccc(Oc2c(OC)cc(NCc3ccc(CN)cc3)c3ncccc23)cc1	-18%	-1%	26µM*	?	-11%	-12%
c1ccc(-n2nnnc2SCc2cccc3nsnc23)cc1	-9%	-36%	-14%	-12%	-20%	3%
COc1ccccc1CNC(=O)c1cccnc1	-2%	-1%	-7%	1%	-9%	3%
